This passage reports cytotoxicity call results from the antibiotic and cytotoxicity screens of Wong et al. (2023).

About 3,300 (8.5%) of roughly 39,000 compounds were called active. This is one part of a sample in which actives are shown more often than they occur.

For the test, the system named is HepG2. Description: cytotoxicity call (relative viability < 0.9). Particulars: 10 µM.
Consider `COc1ccc(NC(=O)Nc2cccc3c2O[C@@H](CN(C)Cc2ccc(C(F)(F)F)cc2)[C@H](C)CN([C@@H](C)CO)C3=O)cc1`, for which the cytotoxicity call was “inactive”.
Next, `COc1ccc(S(=O)(=O)Nc2ccc3c(c2)C(=O)N([C@@H](C)CO)C[C@@H](C)[C@H](CN(C)S(=O)(=O)c2ccc(Cl)cc2)OCCCC[C@@H](C)O3)cc1`: “inactive”; `C[C@@H]1CN([C@@H](C)CO)S(=O)(=O)c2ccc(C#Cc3ccc(F)cc3)cc2O[C@H]1CN(C)S(C)(=O)=O`: “inactive”.
Take `C=CCC[C@@H](Cc1ccc(F)cc1)C(=O)OC[C@H](Cc1c[nH]c2ccccc12)NC(=O)[C@@H](CC=C)CC(=O)N[C@@H](CO)Cc1ccccc1`: the cytotoxicity call was “active”.
Next, `CC(C)NC(=O)Nc1ccc2c(c1)C(=O)N([C@@H](C)CO)C[C@H](C)[C@@H](CN(C)Cc1ccc(C(F)(F)F)cc1)OCCCC[C@@H](C)O2`: “active”; `COc1ccc(C#Cc2cccc(-c3nc(C(=O)N4CCN(Cc5ccccc5)CC4)cc4c3[C@@H](CCO)N(S(=O)C(C)(C)C)C4)c2)cc1OC` (some centres undefined): “inactive”; `C[C@H](CO)N1C[C@H](C)[C@H](CN(C)C(=O)Nc2ccc3c(c2)OCO3)OCc2cnnn2CCCC1=O`: “inactive”.
With `C[C@H]1CN([C@@H](C)CO)C(=O)CCCn2cc(nn2)CO[C@H]1CN(C)C(=O)c1ccc(N2CCN(C)CC2)cc1` the entry was “inactive”.
For the compound `CC(C)NC(=O)N(C)C[C@@H]1Oc2ncc(-c3ccc(C(=O)N(C)C)cc3)cc2C(=O)N([C@H](C)CO)C[C@H]1C`, the cytotoxicity call was “inactive”.
With `C[C@@H]1CCCCO[C@H](CN(C)Cc2ccc(C(F)(F)F)cc2)[C@@H](C)CN([C@H](C)CO)C(=O)c2cc(NS(=O)(=O)c3cn(C)cn3)ccc2O1` the entry was “inactive”; with `C[C@H](CO)N1C[C@H](C)[C@@H](CN(C)S(=O)(=O)c2cccs2)OCCCC[C@H](C)Oc2ccc(NS(=O)(=O)c3cn(C)cn3)cc2C1=O`, “inactive”.
As for `CC1=CC[C@H](C(C)(C)O)CC1`, the cytotoxicity call is “inactive”.
Regarding `C[C@@H]1CN([C@H](C)CO)C(=O)Cc2cc(NC(=O)c3ccncc3)ccc2O[C@@H]1CN(C)C(=O)NC1CCCCC1`, the cytotoxicity call is “inactive”.
With `C[C@H]1CCCCO[C@H](CN(C)C(=O)CCC(F)(F)F)[C@@H](C)CN([C@@H](C)CO)C(=O)c2cc(NS(=O)(=O)c3ccccc3)ccc2O1` the entry was “inactive”; with `C[C@@H]1CN([C@H](C)CO)C(=O)c2cc(NC(=O)CCCN(C)C)ccc2O[C@@H]1CN(C)Cc1ccccc1`, “inactive”.
With `Cl.O=c1n(CCCN2CCN(c3cccc(Cl)c3)CC2)nc2ccccn12` the entry was “inactive”; with `COc1cccc(S(=O)(=O)N2[C@@H]3CC[C@@H](C3)[C@H]2c2nc3cccc(OCc4ccc(F)cc4)c3[nH]2)c1`, “active”; with `O=C1OCC=C[C@H]2O[C@@]34C=CCN(c5ccc(Cl)cc5)C(=O)[C@H]3N(CCCCCCO)C(=O)[C@@H]4[C@@H]12`, “inactive”.
As to `C[C@H]1CN([C@@H](C)CO)C(=O)c2cc(C#CC3CCCCC3)cnc2O[C@H]1CN(C)C(=O)Cc1ccccn1`, the cytotoxicity call was “inactive”.
For the compound `C[C@H]1CN([C@@H](C)CO)C(=O)c2cc(NC(=O)Nc3ccc(C(F)(F)F)cc3)ccc2O[C@@H]1CN(C)C(=O)NC1CCCCC1`, the cytotoxicity call was “inactive”.
On to `CC(C)c1ccc2c(ccc[n+]2C)c1`, for which the cytotoxicity call is “inactive”.
With `C[C@@H]1CN([C@H](C)CO)C(=O)c2cccc(NC(=O)CCCCCC(=O)Nc3ccccc3N)c2O[C@@H]1CN(C)Cc1ccc(-c2ccccc2)cc1`, the cytotoxicity call was “active”.
With `COC(=O)c1ccc(C(=O)OC)nc1`, the cytotoxicity call was “active”.
As for `C[C@H]1CN([C@@H](C)CO)C(=O)c2cccc(NS(=O)(=O)c3cccs3)c2O[C@H]1CN(C)S(C)(=O)=O`, the cytotoxicity call is “inactive”.
As to `CNC(=O)C(=O)NCCc1c[nH]c2ccccc12`, the cytotoxicity call was “inactive”.
With `COCCN1C[C@H]2CN(Cc3nccn3C)C[C@H]2C1=O` the entry was “inactive”.
Take `COc1cccc(CN(C)C[C@H]2OCc3ccccc3-c3c(n(C)c4ccccc34)C(=O)N([C@@H](C)CO)C[C@@H]2C)c1`: the cytotoxicity call was “inactive”.
Regarding `Cc1noc(C)c1NC(=O)N(C)C[C@H]1Oc2ccc(NS(C)(=O)=O)cc2CC(=O)N([C@@H](C)CO)C[C@H]1C`, the cytotoxicity call is “inactive”.
As to `C[C@H](CO)N1C[C@H](C)[C@@H](CN(C)C(=O)C2CCOCC2)Oc2cc(C#Cc3ccncc3)ccc2S1(=O)=O`, the cytotoxicity call is “inactive”.
Turning to `COc1ccc(CN(C)C[C@@H]2Oc3ccc(NC(=O)CCCN(C)C)cc3C(=O)N([C@H](C)CO)C[C@H]2C)cc1`, the cytotoxicity call was “inactive”.
With `Cc1ccc(S(=O)(=O)N(C)C[C@@H]2Oc3ccc(NC(=O)NC(C)C)cc3C(=O)N([C@H](C)CO)C[C@@H]2C)cc1` the entry was “inactive”.
With `C[C@@H]1CCCCO[C@H](CN(C)S(=O)(=O)c2ccc(F)cc2)[C@@H](C)CN([C@@H](C)CO)C(=O)c2cc(NS(=O)(=O)c3ccc(Cl)cc3)ccc2O1` the entry was “inactive”; with `C[C@@H]1CCCCO[C@@H](CN(C)CC2CC2)[C@@H](C)CN([C@H](C)CO)C(=O)c2cc(NC(=O)Nc3ccc(C(F)(F)F)cc3)ccc2O1`, “active”.
On to `CN1N=C(N)c2cn([C@@H]3O[C@H](COP(=O)(O)O)[C@@H](O)[C@H]3O)c3ncnc1c23`, for which the cytotoxicity call was “inactive”.
In the case of `C[C@H]1CN([C@@H](C)CO)C(=O)c2cc(NC(=O)Nc3ccccc3)ccc2O[C@H]1CN(C)Cc1ccc(C(=O)Nc2ccccc2N)cc1`, the cytotoxicity call was “inactive”.
Next, `C[C@H](CO)N1C[C@H](C)[C@H](CN(C)S(=O)(=O)c2cccs2)OCCCC[C@H](C)Oc2ccc(NC(=O)C3CCCCC3)cc2C1=O`: “inactive”; `COc1cccc(S(=O)(=O)Nc2ccc3c(c2)C(=O)N(C)C[C@H](OC)[C@@H](C)CN(C(=O)Cc2cccnc2)[C@@H](C)CO3)c1`: “inactive”.
For the compound `C[C@H](CO)N1C[C@H](C)[C@@H](CN(C)Cc2ccc(C(=O)Nc3ccccc3N)cc2)OCc2cnnn2CCCC1=O`, the cytotoxicity call was “inactive”.
Consider `COCCOC(=O)N1C(=O)[C@@]2(c3cc(C#CC4=CCCCC4)ccc31)[C@H](c1ccccc1OCCO)N1[C@H](c3ccccc3)[C@H](c3ccccc3)OC(=O)[C@H]1[C@@H]2C(=O)N1CCc2cc(OC)c(OC)cc2C1`, for which the cytotoxicity call is “inactive”.
In the case of `C=CCN1C(=O)[C@@]2(O[C@@H](CCO)[C@H]([Si](C)(C)c3ccc(OC)cc3)[C@H]2C)c2cc(N(C=O)c3ccccc3)ccc21`, the cytotoxicity call was “active”.
With `C[C@@H]1CN([C@@H](C)CO)C(=O)c2cc(NC(=O)Nc3ccc4c(c3)OCO4)ccc2O[C@@H](C)CCCCO[C@H]1CN(C)CC1CCCCC1`, the cytotoxicity call was “active”.
Next, `C[C@H](CO)N1C[C@H](C)[C@H](CN(C)Cc2ccc(Cl)c(Cl)c2)Oc2ccc(NC(=O)Nc3ccc(C(F)(F)F)cc3)cc2CC1=O`: “inactive”; `COCC#Cc1ccc2c(c1)O[C@H](CN(C)C(=O)Nc1ccc(OC)cc1)[C@H](C)CN([C@H](C)CO)S2(=O)=O`: “inactive”.
With `C[C@@H]1CCCCO[C@@H](CN(C)C(=O)CCCN(C)C)[C@@H](C)CN([C@H](C)CO)C(=O)c2cc(N(C)C)ccc2O1` the entry was “inactive”; with `Cc1ccc(S(=O)(=O)Nc2ccc3c(c2)C(=O)N([C@@H](C)CO)C[C@@H](C)[C@@H](CN(C)Cc2ccc(Oc4ccccc4)cc2)O3)cc1`, “active”; with `C[C@@H]1CCCCO[C@@H](CN(C)C(=O)Nc2ccccc2)[C@H](C)CN([C@@H](C)CO)C(=O)c2cc(NS(=O)(=O)c3ccc(Cl)cc3)ccc2O1`, “inactive”.
Next, `Cn1nc(-c2ccccn2)nc2c(=O)n(C)c(=O)nc1-2`: “active”; `C[C@@H]1CN([C@@H](C)CO)C(=O)c2cc(Br)cnc2O[C@H]1CN(C)Cc1ccccc1C(=O)O`: “inactive”.
Take `COc1ccc(S(=O)(=O)N(C)C[C@H]2OCCCC[C@H](C)Oc3ccc(NC(=O)C4CCCCC4)cc3C(=O)N([C@H](C)CO)C[C@@H]2C)cc1`: the cytotoxicity call was “active”.
Next, `CN(CCCCCCCCCCN(C)C(=O)Oc1cccc([N+](C)(C)C)c1)C(=O)Oc1cccc([N+](C)(C)C)c1`: “inactive”.
In the case of `Cc1ccc(S(=O)(=O)N(C)C[C@H]2OCCCC[C@@H](C)Oc3ccc(NC(=O)Nc4ccc5c(c4)OCO5)cc3C(=O)N([C@@H](C)CO)C[C@H]2C)cc1`, the cytotoxicity call is “inactive”.
With `CCN1CCCC1CNC(=O)c1cc(S(N)(=O)=O)ccc1OC` (centres undefined) the entry was “inactive”; with `C[C@@H]1CCCCO[C@@H](CN(C)Cc2ccc(C(=O)Nc3ccccc3N)cc2)[C@@H](C)CN([C@H](C)CO)C(=O)c2cc(NC(=O)Cc3ccccc3)ccc2O1`, “inactive”.
With `C[C@H](O)C#Cc1ccc2c(c1)O[C@H](CN(C)C)[C@@H](C)CN([C@@H](C)CO)S2(=O)=O` the entry was “inactive”.
As to `CCOC(=O)CC(=O)c1ccn(C)n1`, the cytotoxicity call was “inactive”.
For the compound `Clc1ccc(/C=N/Cc2ccc(-c3cccs3)s2)cc1`, the cytotoxicity call is “active”.
`C[C@H]1CN([C@@H](C)CO)C(=O)Cc2cc(NC(=O)Nc3ccccc3)ccc2O[C@@H]1CN(C)Cc1ccc(C(F)(F)F)cc1`: the cytotoxicity call was “active”.
For `C[C@@H]1CN([C@H](C)CO)C(=O)c2cc(NS(=O)(=O)c3ccc(F)cc3)ccc2O[C@@H](C)CCCCO[C@@H]1CN(C)S(=O)(=O)c1ccc(Cl)cc1`, the cytotoxicity call is “inactive”.
On to `C[C@H]1CN([C@@H](C)CO)C(=O)c2cccc(NC(=O)Nc3ccc(C(F)(F)F)cc3)c2O[C@@H]1CN(C)C(=O)Nc1ccc(F)cc1`, for which the cytotoxicity call is “inactive”.
For the compound `O=C1NC(=O)[C@@H](c2ccccc2)N1`, the cytotoxicity call was “inactive”.
With `C[C@@H]1CCCCO[C@H](CN(C)Cc2ccc3c(c2)OCO3)[C@@H](C)CN([C@@H](C)CO)C(=O)c2cc(NC(=O)CCC(F)(F)F)ccc2O1` the entry was “inactive”.
Next, `C[C@@H]1CCCCO[C@H](CN(C)Cc2ccc(C(=O)O)cc2)[C@H](C)CN([C@H](C)CO)C(=O)c2cc(NS(=O)(=O)c3cccs3)ccc2O1`: “inactive”; `C[C@@H]1CN([C@@H](C)CO)C(=O)c2cc(NC(=O)C3CC3)ccc2O[C@H]1CN(C)Cc1ccc(-c2ccccc2)cc1`: “inactive”.
As for `Cn1c(=O)[nH]c(=O)c2c1ncn2CCNCc1ccco1`, the cytotoxicity call is “inactive”.
